# Results as given in PubChem BioAssay (NCATS).
# Where “and” joins values, the source holds several entries; their conditions need not be identical. Equal entries are not always repeated. Inconclusive results are not listed. A call without a number means that no potency is given here. A structure can be active in one record and inactive in another. Unmarked numbers belong to inactive results. Calls of active or inactive are those of the source. Calls come from the whole dose curve; as a rule, active = well fitted inhibition curve with a large enough effect; inconclusive = small, poorly fitted or top-dose-only effect; inactive = flat fitted curve, though single readings scatter.
# Columns and labels:
# [1] = system: P93_24; test: qHTS profiling for inhibitors of Plasmodium falciparum proliferation (AID 504749); conditions: P. falciparum in erythrocytes, SYBR Green DNA, 72 h; series mostly up to 28.7 µM
# How it was run: (§1)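 Three-day growth assay of blood-stage parasites in erythrocytes (0.3% parasitemia, 2.5% hematocrit) at 37 C, 5% CO2, quantified by SYBR Green DNA staining after overnight detergent lysis.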
# [2] = system: P94_40; test: as above; conditions: P. falciparum in erythrocytes, SYBR Green DNA, 72 h; series mostly up to 28.7 µM
# How it was run: as §1
# [3] = system: PAD; test: as above; conditions: P. falciparum in erythrocytes, SYBR Green DNA, 72 h; series mostly up to 28.7 µM
# How it was run: as §1
# [4] = system: PC15; test: as above; conditions: P. falciparum in erythrocytes, SYBR Green DNA, 72 h; series mostly up to 28.7 µM
# How it was run: as §1
# [5] = system: PC26; test: as above; conditions: P. falciparum in erythrocytes, SYBR Green DNA, 72 h; series mostly up to 28.7 µM
# How it was run: as §1
# [6] = system: PC49; test: as above; conditions: P. falciparum in erythrocytes, SYBR Green DNA, 72 h; series mostly up to 28.7 µM
# How it was run: as §1
# [7] = system: SC27B; test: as above; conditions: P. falciparum in erythrocytes, SYBR Green DNA, 72 h; series mostly up to 28.7 µM
# How it was run: as §1
# [8] = system: TAB109; test: as above; conditions: P. falciparum in erythrocytes, SYBR Green DNA, 72 h; series mostly up to 28.7 µM
# How it was run: as §1
# [9] = system: TAB113; test: as above; conditions: P. falciparum in erythrocytes, SYBR Green DNA, 72 h; series mostly up to 28.7 µM
# How it was run: as §1
# [10] = system: TAB165; test: as above; conditions: P. falciparum in erythrocytes, SYBR Green DNA, 72 h; series mostly up to 28.7 µM
# How it was run: as §1
# [11] = system: W2; test: as above; conditions: P. falciparum in erythrocytes, SYBR Green DNA, 72 h; series mostly up to 28.7 µM
# How it was run: as §1
# [12] = system: CRL-7250; test: Cytotoxic Profiling of Annotated Libraries Using Quantitative High-Throughput Screening (AID 1296008); conditions: Five cell lines viability, CellTiter-Glo ATP luminescence, 48-72 h; max response: active compounds read low; note: potency is the fitted concentration of half-maximal effect
# How it was run: (§2)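 Cytotoxicity was measured as CellTiter-Glo ATP luminescence, read after 10 min at room temperature. Compound treatment of the cells lasted 48 or 72 hr at 37 degrees Celsius in a qHTS format.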
# [13] = system: HEK293; test: as above; conditions: Five cell lines viability, CellTiter-Glo ATP luminescence, 48-72 h; max response: active compounds read low
# How it was run: as §2
# [14] = system: HaCat; test: as above; conditions: Five cell lines viability, CellTiter-Glo ATP luminescence, 48-72 h; max response: active compounds read low
# How it was run: as §2
# [15] = system: NIH3T3; test: as above; conditions: Five cell lines viability, CellTiter-Glo ATP luminescence, 48-72 h; max response: active compounds read low
# How it was run: as §2
# [16] = system: HACAT; test: qHTS assay to identify novel small-molecules to repurpose for Merkel cell carcinoma treatment (AID 1296009); conditions: MCC and control cell lines, CellTiter-Glo viability, 72 h; series mostly up to 44.8 µM
# How it was run: (§3)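 After compound transfer in DMSO, plates were kept 72 hr at 37 degree celsius. Luminescent ATP signal from CellTiter-Glo served as viability measure, normalized against DMSO and no-cell controls.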
# [17] = system: MCC-13; test: as above; conditions: MCC and control cell lines, CellTiter-Glo viability, 72 h; series mostly up to 46 µM
# How it was run: as §3
# [18] = system: MCC-26; test: as above; conditions: MCC and control cell lines, CellTiter-Glo viability, 72 h; series mostly up to 46 µM
# How it was run: as §3
# [19] = system: KB-3-1; test: Cytotoxic Profiling of Annotated Libraries Using Quantitative High-Throughput Screening (AID 1296008); conditions: Five cell lines viability, CellTiter-Glo ATP luminescence, 48-72 h; max response: active compounds read low; note: potency is the fitted concentration of half-maximal effect
# How it was run: as §2
# [20] = system: HEK293T; test: qHTS assay to identify novel small-molecules to repurpose for Merkel cell carcinoma treatment (AID 1296009); conditions: MCC and control cell lines, CellTiter-Glo viability, 72 h; at 44.8 µM (top of the series) unless noted
# How it was run: as §3
# Note: nearly all actives have a fitted effect of over 60% in size.
smiles,measurement,setting,value
NCCCCCC(=O)O,Potency,[1],inactive
same,Potency,[2],inactive
same,Potency,[3],inactive
same,Potency,[4],inactive
same,Potency,[5],inactive
same,Potency,[6],inactive
same,Potency,[7],inactive
same,Potency,[8],inactive
same,Potency,[9],inactive
same,Potency,[10],inactive
same,Potency,[11],inactive
same,max response,[12],-1.72%
same,outcome,[12],inactive
same,max response,[13],-1.96% and 0.967%
same,outcome,[14],inactive
same,max response,[15],-2.83% and -5.79%
same,outcome,[16],inactive
same,Potency,[17],inactive
same,Potency,[18],inactive
N[C@@H](Cc1c[nH]c2ccc(O)cc12)C(=O)O,Potency,[1],inactive
same,Potency,[2],inactive
same,Potency,[3],inactive
same,Potency,[4],inactive
same,Potency,[5],inactive
same,Potency,[6],inactive
same,Potency,[7],inactive
same,Potency,[8],inactive
same,Potency,[9],inactive
same,Potency,[10],inactive
same,Potency,[11],inactive
same,max response,[12],-11.6%
same,outcome,[12],inactive
same,max response,[13],2.68%
same,outcome,[13],inactive
same,outcome,[14],inactive
same,max response,[19],5.77% and -8.69%
same,max response,[15],-0.603% and 4.53%
same,outcome,[16],inactive
same,outcome,[20],inactive
same,Potency,[17],inactive
same,Potency,[18],inactive
Clc1ccc2nsnc2c1NC1=NCCN1,Potency,[1],inactive
same,Potency,[2],inactive
same,Potency,[3],inactive
same,Potency,[4],inactive
same,Potency,[5],inactive
same,Potency,[6],inactive
same,Potency,[7],inactive
same,Potency,[8],inactive
same,Potency,[9],inactive
same,Potency,[10],inactive
same,Potency,[11],inactive
same,max response,[12],0.544% and 2.61%
same,max response,[13],-8.03%
same,outcome,[13],inactive
same,max response,[14],2.64%
same,outcome,[14],inactive
same,max response,[19],-0.508% and 0.187%
same,max response,[15],1.46%
same,outcome,[15],inactive
same,outcome,[16],inactive
same,outcome,[20],inactive
same,Potency,[17],inactive
same,Potency,[18],inactive
Cc1cnc(C(=O)NCCc2ccc(S(=O)(=O)NC(=O)NC3CCCCC3)cc2)cn1,Potency,[1],inactive
same,Potency,[2],inactive
same,Potency,[3],inactive
same,Potency,[4],inactive
same,Potency,[5],inactive
same,Potency,[6],inactive
same,Potency,[7],inactive
same,Potency,[8],inactive
same,Potency,[9],inactive
same,Potency,[10],inactive
same,Potency,[11],inactive
same,max response,[12],0.493%
same,outcome,[12],inactive
same,max response,[13],-14.8%
same,max response,[14],0.0058%
same,outcome,[14],inactive
same,max response,[19],-28.8% and 2.82%
same,max response,[15],4.64% and -13.5%
same,outcome,[16],inactive
same,Potency,[17],inactive
same,Potency,[18],inactive
CC1COc2c(N3CCN(C)CC3)c(F)cc3c(=O)c(C(=O)O)cn1c23 (stereo not given),max response,[12],1.02%
same,outcome,[12],inactive
same,max response,[13],-5.36%
same,outcome,[13],inactive
same,outcome,[14],inactive
same,max response,[15],-0.0145%
same,outcome,[15],inactive
same,outcome,[16],inactive
same,outcome,[20],inactive
same,Potency,[17],inactive
same,Potency,[18],inactive
Cc1cc(C(C)(C)C)c(O)c(C)c1CC1=NCCN1,Potency,[1],inactive
same,Potency,[2],inactive
same,Potency,[3],inactive
same,Potency,[4],inactive
same,Potency,[5],inactive
same,Potency,[6],inactive
same,Potency,[7],inactive
same,Potency,[8],inactive
same,Potency,[9],inactive
same,Potency,[10],inactive
same,Potency,[11],inactive
same,max response,[12],4.59% and 1.76%
same,outcome,[12],inactive
same,Potency,[13],9.35 µM (active)
same,max response,[13],-3.25%
same,max response,[14],-9.17% and -0.1%
same,outcome,[14],inactive
same,max response,[15],3.71%
same,outcome,[15],inactive
same,outcome,[16],inactive
same,Potency,[17],inactive
same,Potency,[18],inactive
CN(C)C(=N)N=C(N)N,Potency,[1],inactive
same,Potency,[2],inactive
same,Potency,[3],inactive
same,Potency,[4],inactive
same,Potency,[6],inactive
same,Potency,[7],inactive
same,Potency,[8],inactive
same,Potency,[9],inactive
same,Potency,[10],inactive
same,Potency,[11],inactive
same,outcome,[12],inactive
same,max response,[13],2.32%
same,outcome,[13],inactive
same,outcome,[14],inactive
same,max response,[19],-1.82% and 7.62%
same,max response,[15],-1.85% and 1.26%
same,outcome,[16],inactive
same,outcome,[20],inactive
same,Potency,[17],inactive
same,Potency,[18],inactive
Cn1cnc2c1c(=O)[nH]c(=O)n2C,Potency,[1],inactive
same,Potency,[2],inactive
same,Potency,[3],inactive
same,Potency,[4],inactive
same,Potency,[5],inactive
same,Potency,[6],inactive
same,Potency,[7],inactive
same,Potency,[8],inactive
same,Potency,[9],inactive
same,Potency,[10],inactive
same,Potency,[11],inactive
same,outcome,[12],inactive
same,Potency,[13],9.35 µM (active)
same,max response,[13],1.79%
same,outcome,[14],inactive
same,Potency,[15],26.4 µM (active)
same,max response,[15],1.38%
same,outcome,[16],inactive
same,Potency,[17],inactive
same,Potency,[18],inactive
CCOC(=O)C(C)(C)Oc1ccc(Cl)cc1,Potency,[1],inactive
same,Potency,[2],inactive
same,Potency,[3],inactive
same,Potency,[4],inactive
same,Potency,[5],inactive
same,Potency,[6],inactive
same,Potency,[7],inactive
same,Potency,[8],inactive
same,Potency,[9],inactive
same,Potency,[10],inactive
same,Potency,[11],inactive
same,max response,[12],2.19% and -5.27%
same,max response,[13],4.89%
same,outcome,[13],inactive
same,outcome,[14],inactive
same,outcome,[15],inactive
same,outcome,[16],inactive
same,outcome,[20],inactive
same,Potency,[17],inactive
same,Potency,[18],inactive
NC12CC3CC(CC(C3)C1)C2,Potency,[1],inactive
same,Potency,[2],inactive
same,Potency,[3],inactive
same,Potency,[5],inactive
same,Potency,[6],inactive
same,Potency,[7],inactive
same,Potency,[8],inactive
same,Potency,[9],inactive
same,Potency,[10],inactive
same,Potency,[11],inactive
same,outcome,[12],inactive
same,max response,[13],1.92%
same,outcome,[13],inactive
same,max response,[14],3.56%
same,outcome,[14],inactive
same,max response,[19],5.54% and 19.1%
same,max response,[15],1.39%
same,outcome,[15],inactive
same,outcome,[16],inactive
same,outcome,[20],inactive
same,Potency,[17],inactive
same,Potency,[18],inactive
